# High-throughput results from PubChem.
# aSyn 5UTR act – Activators via SNCA 5'UTR binding, MLPCN | alpha-synuclein 5'UTR reporter, activators screen | AID 1814 | activity score, % (tested at 7.5 µM), hits read low | 7.1% of 300,000 active; in the data active = activity score below about -60%
# The depositor's hits bear a star. The list is a sample of the results.
SMILES,aSyn 5UTR act
O=C(NCCc1ccccc1)C1CCN(C(=O)Nc2ccccc2)CC1,-66*
O=C1C(C=NCc2ccccn2)=C(O)c2ccccc21,-106*
c1ccc2c(c1)CCN(c1nc3cc4c(cc3s1)OCCO4)C2,75
CCOC(=O)c1sc(=NC(=O)COc2ccccc2)n(C)c1C,-90*
O=C(O)c1ccc(N/N=C/c2cccc3cccnc23)cc1,-89*
CCCOc1ccc(-c2cn3ccccc3n2)cc1[N+](=O)[O-],-114*
O=C(Nc1nc2c(F)cc(F)cc2s1)c1ccc([N+](=O)[O-])o1,-69*
CC(C)(C)OC(=O)N/N=C/c1cccc([N+](=O)[O-])c1,-129*
Cc1ccc(C(=O)N/C(=C\c2ccccc2)C(=O)OCc2ccccc2)cc1,-122*
CC(C)(C)c1ccc(/C=C/C(=O)Nc2nncs2)cc1,-88*
C[C@H]1COC2=C1C(=O)C(=O)c1c2ccc2c1CCCC2(C)C,102
O=C(Cc1ccc(-c2ccccc2)cc1)Nc1ccccn1,-118*
CCOc1ccccc1OCCCOc1ccc(C)cc1Cl,-111*
c1ccc(-c2nc(-c3ccc(-c4ccon4)s3)no2)cc1,-104*
COc1ccc(N=Nc2nc3ccc(Br)cc3n2C)cc1,-113*
Cc1nc(S(=O)(=O)NC2CCCCC2)c(C#N)c(C)c1Cl,-91*
CC(=O)Nc1cc(C)c2nc(NC(C)=O)sc2c1,-90*
S=C(NCCc1ccccc1)N1CCc2ccccc2C1,-101*
Cc1cccc(NC(=O)c2cnc3sccn3c2=O)n1,-116*
COc1ccccc1NC(=O)c1cc2ccc(O)cc2o/c1=N\O,-97*
O=c1c2ccccc2c(-c2ccc(O)cc2)nn1-c1cccc(C(F)(F)F)c1,52
N#Cc1c(C(F)(F)F)cc(-c2ccc(Cl)c(Cl)c2)nc1SCCN1CCOCC1,-64*
CC(=O)Nc1nc2ccccc2n1Cc1ccccc1C,67
CCOc1ccc(C(=O)Nc2ncccc2Cl)cc1,-116*
COCCNc1nc(N)c([N+](=O)[O-])c(NC2CCCCC2)n1,68
SMILES,aSyn 5UTR act
COc1ccc(OCc2cc(C(=O)N(Cc3nccn3C)C(C)C)no2)c2ccccc12,-70*
N/C(=N\OC(=O)C1CCCCC1)c1ccc(Cl)cc1,-138*
Cc1ccc(-c2nc(N/N=C/c3cccnc3)c3ccccc3n2)cc1,-258*
COc1cc(NC(=O)c2ccccc2)cc(OC)c1,-131*
CC(=O)Nc1ccc(-c2csc(Nc3ccc(Cl)cn3)n2)cc1,-127*
Cc1csc(-c2coc3cc(O)cc(C)c3c2=O)n1,-207*
O=C(CSc1nnc(-c2cccc(F)c2)o1)N1CCOCC1,-75*
Nc1nnc(/C=C/c2cccc([N+](=O)[O-])c2)s1,-64*
CCC1=C/C(=C/N(C)c2ccccc2)C(=O)S1,-62*
COCn1c(COc2ccc3ccccc3c2)nc2ccccc21,-92*
COc1cc2c(c(OC)c1OC)-c1ccc(N(C)CC(OC)OC)c(=O)cc1[C@@H](NC(C)=O)CC2,84
COc1ccc(C(=O)O/N=C(\N)c2ccccc2)cc1OC,-180*
CCOC(=O)c1sc2nc(NC(=O)C(C)(C)C)sc2c1C,-135*
Cc1ccc(NC2=C(Cl)C(=O)N(C3CCCCC3)C2=O)cc1,-124*
COc1cc2nc(CN(C)Cc3ccc(OC)c(OC)c3OC)[nH]c(=O)c2cc1OC,-90*
COc1ccccc1NC(=S)N(Cc1ccco1)Cc1cc2cc(C)c(C)cc2[nH]c1=O,91
CCOc1ccc2nc(NC(=O)NC3CCCCC3)sc2c1,-72*
O=C(OC1CCCCC1)c1cc2ccccc2oc1=O,-109*
CN(C)CCCN(C(=O)c1ccc(Br)s1)c1nc2cc3c(cc2s1)OCCO3,-69*
Cc1ccc(OCCSc2ncnc3nc[nH]c23)cc1,-67*
Cc1ccc(C(=O)COc2ncnc3cc(Cl)ccc23)cc1,-76*
CSc1ccccc1C(=O)Nc1ccc(C)c(C)c1,-130*
COC(=O)c1c(-c2cccnc2)csc1NC(=O)c1cc(C)on1,-231*
CCCC(=O)Nc1sc(C(=O)Nc2cccc(N)c2)c(C)c1C(=O)OC,-84*
O=C(/C=C/c1ccccc1)c1ccc2c(c1)OCCCCO2,-198*
SMILES,aSyn 5UTR act
CCNC(=S)N/N=C/c1cn(Cc2ccccc2F)c2ccccc12,52
O=C(Nc1nnc(C2CCCCC2)s1)c1ccc(Br)s1,-219*
CCOc1ccccc1-c1nc(-c2cccc(Br)c2)no1,-135*
O=C1c2ccccc2C(=O)N1CCOc1ccccc1Cl,-105*
CC(=O)c1ccc(NC(=O)CN2CCCC2)cc1,-63*
CCSc1n[nH]c(=S)s1,-89*
CC(C)(C)C1CCC(OC(=O)CN2CCCCC2)CC1 (configuration not stated),-63*
O=C(/C=C/N1CCOCC1)c1ccc(-c2ccccc2)cc1,-123*
O=S(=O)(/N=C(/NC(=S)Nc1ccccc1)c1ccccc1)c1ccc(Cl)cc1,-99*
Cc1ccnc(SCC(=O)c2cccs2)n1,-95*
CSc1nsc(SCC(=O)Nc2nc3ccccc3s2)n1,-71*
Cc1cc(Nc2ccccc2)nc(-c2ccccc2O)n1,-101*
CCCc1nnc(NC(=O)c2c(O)c3c([nH]c2=O)CCCC3)s1,-75*
N/C(=N\OC(=O)c1ccccc1F)c1cccc([N+](=O)[O-])c1,-183*
O=[N+]([O-])c1cccc(-c2csc(N/N=C/c3cccc(O)c3)n2)c1,-216*
Cc1ccc(O)c(N=Nc2ccc(S(=O)(=O)N3CCCC3)cc2)c1,-70*
COc1ccc(NCc2ccc(OC)c(OC)c2)cc1,-105*
COc1ccc(CNC(=O)c2noc3c2CCCC3)cc1,-103*
COC(=O)c1sccc1NC(=O)c1cc2c(s1)CCCC2,-133*
CC1(C)C=Cc2cc(-c3coc4cc(O)cc(O)c4c3=O)cc(O)c2O1,-149*
O=C(Nc1nnc(-c2ccccc2)o1)NC1CCCCC1,-80*
C(/CCc1ccccc1)=N\Nc1nc2ccccc2[nH]1,-67*
Clc1ccc(-n2ncc3c(N4CCCCCC4)ncnc32)cc1,78
COC(=O)c1nn(-c2ccc3c(c2)CCN3C(C)=O)cc1O,91
O=C(OCn1ncc(Br)c(Br)c1=O)c1ccc(F)cc1,64
SMILES,aSyn 5UTR act
COC(=O)c1sc(NC(=O)/C=C/c2ccc(C)cc2)nc1C,-71*
CC(=O)c1cccc(OCc2cc(C(=O)N(C)CCC3CCOCC3)no2)c1,-86*
OCCN1CCN(CC(O)COc2ccc(C34CC5CC(CC(C5)C3)C4)cc2)CC1 (configuration not stated),85
CN(C)C(=O)c1cc(C(=O)c2ccc(F)cc2F)c[nH]1,-72*
Cc1ccc(NC(=O)C2=C(O)c3sccc3N(C)S2(=O)=O)cc1,-101*
COc1ccc(C(=O)/C=C/c2ccccc2OC)c(OC(=O)c2ccc([N+](=O)[O-])cc2)c1,-332*
Cc1ccc(NC(=O)C(=O)Nc2ccccn2)cc1,71
Fc1ccc2nc3[nH]c4ccccc4c3nc2c1,-161*
O=C(N/N=C/c1cc(Br)ccc1O)c1ccccc1Cl,67
Cc1nc(-c2ccc(Cl)cc2)sc1C1(C)CC(c2cccc(F)c2)=NO1 (configuration not stated),-67*
CS(=O)(=O)c1nc(-c2ccc(F)cc2)cc(C(F)(F)F)n1,-126*
Cc1ccc2nc(NC(=O)c3cccc(-c4cc5ccccc5oc4=O)c3)sc2c1,-88*
CC(C)(C)c1ccc(-c2noc(-c3ccno3)n2)cc1,-120*
